A selection: hits, their analogues and other compounds. The true share with any hit is near 19%.
TDP1 cell CPT = DT40-hTDP1 cell growth loss with CPT. chicken DT40 Tdp1-/-;hTDP1 cells + 20 nM CPT, ATP luminescence, 48 h. Potency, µM (highest dose often 46.2 µM), without a hit: top-dose activity change, negative = growth inhibition, hits mostly inhibitors. 420,000 tested, 12% active. AID 686979; further: potency means the concentration at half of the fitted maximal effect; on the % scale 0 is the no-effect control and ±100 the full control effect; nearly all actives have a fitted effect of over 55% in size
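Chicken DT40 Tdp1-/- cells stably complemented with human TDP1 were seeded at 400 cells/well in medium containing 20 nM camptothecin, exposed to pin-transferred compounds, and grown at 37 °C for at least 48 hr. Viability was read as ATP luminescence.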
IL-1B inflam inh = blocks inflammasome-driven IL-1 beta release; activity change, % at 57.5 µM; 360,000 tested, 4.7% active; THP-1 LPS/ATP IL-1B secretion, AlphaLISA, 16 h; stronger effect = lower value; in the data active means activity change below about -50%; inconclusive means mostly about -30% to -49%; further: on the % scale 0 is the no-effect control and ±100 the full control effect
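Secreted IL-1B measured by AlphaLISA bead assay after 16 h compound exposure of THP-1 cells; compounds (final up to 57.5 uM) added 1 h before LPS (250 ng/mL) and ATP (1.25 mM) stimulation; lower signal means less secretion.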
DT40 TDP1 no CPT = qHTS for Inhibitors of human tyrosyl-DNA phosphodiesterase 1 (TDP1): qHTS in cells in absence of CPT; DT40 Tdp1-/- hTDP1 cells, no CPT, ATP luminescence, 48 h; Potency, µM (highest dose often 46.2 µM), inactives show top-dose activity change, negative = growth inhibition, most hits filed as inhibitors; 420,000 tested, 15% active; further: potency means the concentration at half of the fitted maximal effect; on the % scale 0 is the no-effect control and ±100 the full control effect; nearly all actives have a fitted effect of over 55% in size
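Growth kinetics read by CellTiter-Glo luminescence after ≥48 hr at 37 °C. Cells: DT40 Tdp1-/- stably carrying human TDP1, 400 per well, compound exposure in the absence of CPT (DMSO vehicle).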
TGFb SMAD3 inh = blocks TGF-b signaling. Potency, µM (titrated, usually from 46.1 µM), for the others: at the highest dose activity, negative = inhibition, actives largely listed as inhibitors. 410,000 tested, 1.2% active. HepG2 CAGA-GFP TGF-b/SMAD3 reporter, GFP fluorescence, 18 h; TGF-beta stimulated, 500 pg/mL final; further: potency means the concentration at half of the fitted maximal effect; on the % scale 0 is the no-effect control and ±100 the full control effect; nearly all actives have a fitted effect of over 65% in size
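Smad-responsive CAGA-GFP expression was quantified in HEPG2 cells exposed to compounds and 500 pg/mL final TGF-beta for 18 h at 37 degrees C; unstimulated wells defined full inhibition.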
TDP1 inh = TDP1 (human) enzyme inhibition. Q9NUW8. recombinant TDP1, AlphaScreen DNA substrate cleavage. Potency, µM (series often up to 130 µM), inactives show at the highest dose activity change, negative = inhibition, most hits filed as inhibitors. 350,000 tested, 0.28% active. AID 485290; further: potency means the concentration at half of the fitted maximal effect; on the % scale 0 is the no-effect control and ±100 the full control effect; nearly all actives have a fitted effect of over 40% in size
Target sequence (Q9NUW8 whole entry, looked up): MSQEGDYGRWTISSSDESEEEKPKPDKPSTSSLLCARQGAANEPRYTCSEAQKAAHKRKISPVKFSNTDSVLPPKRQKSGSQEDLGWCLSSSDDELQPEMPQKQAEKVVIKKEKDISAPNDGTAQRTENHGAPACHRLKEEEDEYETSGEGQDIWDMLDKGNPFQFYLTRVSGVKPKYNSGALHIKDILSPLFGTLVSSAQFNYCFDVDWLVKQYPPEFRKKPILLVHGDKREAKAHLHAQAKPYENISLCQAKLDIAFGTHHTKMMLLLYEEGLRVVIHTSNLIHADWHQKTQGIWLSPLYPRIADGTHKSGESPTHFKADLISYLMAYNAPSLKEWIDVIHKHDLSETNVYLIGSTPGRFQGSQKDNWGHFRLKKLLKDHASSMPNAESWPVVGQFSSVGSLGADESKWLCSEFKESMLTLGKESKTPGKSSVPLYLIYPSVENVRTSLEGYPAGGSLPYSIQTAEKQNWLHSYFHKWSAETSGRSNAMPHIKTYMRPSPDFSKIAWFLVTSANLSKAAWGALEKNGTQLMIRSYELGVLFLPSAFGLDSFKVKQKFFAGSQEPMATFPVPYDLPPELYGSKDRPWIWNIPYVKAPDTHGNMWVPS
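Here, a 5' biotin and 3' phosphotyrosine-FITC DNA oligonucleotide reports Tdp1 activity: intact substrate bridges AlphaScreen beads, while cleavage leaves a 3' phosphate and drops signal. All incubations at room temperature.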
HepG2 tox = HepG2 cytotoxicity, counter-screen for TGF-b inhibitors; HepG2 CAGA-GFP viability, ATP luminescence, 18 h; Potency, µM (top dose mostly 46.1 µM), for inactives: at the top dose activity change, negative = cytotoxicity, usual class: cytotoxic; 410,000 tested, 0.76% active; further: potency means the concentration at half of the fitted maximal effect
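CellTiter-Glo luminescence gave cytotoxicity after 18 hours at 37 degrees C. The cells were HepG2 CAGA-GFP in 1% FBS DMEM, stimulated with 500 pg/mL TGF-beta after compound addition. %Activity was normalised to no-cell wells (complete cell-killing) and DMSO (no toxicity), and curves were fitted and classified.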
Starred values were filed as active, the others as inactive; i = inactive; ? = inconclusive; · = no result given; ! = not confirmed by another sample; [ ] = another dose, or the depositor's remark. Unless noted, the call rests on the fitted dose curve; in most records, active means well fitted curve in the direction sought with a large enough effect; inconclusive means small, poorly fitted or top-dose-only effect, or another doubt; inactive means no such curve, though single readings can be large; an effect the other way counts as inactive or inconclusive.

SMILES | TDP1 cell CPT | IL-1B inflam inh | DT40 TDP1 no CPT | TGFb SMAD3 inh | TDP1 inh | HepG2 tox
COc1ccc(CNC(=O)C2CCN(Cc3nc(-c4ccc(OC)c(OC)c4)oc3C)CC2)cc1 | ? | · | ? | ? | 6% | -24%
Cc1ccc(S(=O)(=O)Nc2ccc(NC(=O)c3cccs3)cc2)cc1 | ? | ? | ? | -3% | 0% | -3%
CNCCC=C1c2ccccc2CCc2ccccc21 | 9.2µM* | -64* | 21µM* | 54% | -3% | -35%
CN[C@H]1CCc2cc(OC)c(OC)c(OC)c2-c2ccc(N(C)CC(OC)OC)c(=O)cc21 | 7.3µM* | 48 | 6.5µM* | ? | · | -8%
Cc1cccc(CN(C)C[C@@H]2OCc3cnnn3CCCC(=O)N([C@H](C)CO)C[C@H]2C)c1 | -4% | 1 | -26% | -4% | · | -6%
CC(C)N1CCN(Cc2cccn2-c2ccccn2)CC1CCO (centres undefined) | 7% | 11 | 11% | 10% | · | 3%
COc1ccc(C2CC(=O)c3cnn(-c4nc(C)cc(C)n4)c3C2)cc1 (centres undefined) | 21µM* | 10 | 16µM* | -29% | 5% | -14%
CC(=O)Nc1cncc(-c2cccc(C(=O)N(C)C)c2)n1 | -10% | 27 | 0% | 21% | · | 5%
COc1ccccc1N1CCN(C(=O)c2ccc3[nH]c4c(c3c2)CCCC4)CC1 | ? | -76* | ? | 0% | 1% | 1%
Cc1n[nH]c(C)c1N1C(=O)c2cccc3c(Br)ccc(c23)C1=O | ? | -107* | ? | 0% | 3% | -4%
O=C(Nc1ccc(F)cc1)N1CCC(c2nc3c(nnn3Cc3cccc(Cl)c3)c(=O)[nH]2)CC1 | -9% | -26 | -25% | -27% | 4% | -11%
OC[C@@H]1CN(Cc2ccc(-c3ccccc3)cc2)C[C@H](n2cnc3c(N4CCCC4)ncnc32)O1 | 18µM* | -16 | 21µM* | ? | · | -24%
COCCNC(=O)c1ccc(CS(=O)(=O)c2ccc(Cl)cc2)o1 | -4% | 19 | 3% | ? | 7% | -15%
Cc1cc(F)ccc1S(=O)(=O)Nc1ccccc1C(=O)NC1CCN(Cc2ccccc2)CC1 | ? | -15 | ? | 0% | 0% | -35%
Cc1ccc(S(=O)(=O)c2cnc(SCC(=O)Nc3ccc4c(c3)OCCO4)[nH]c2=O)cc1 | · | · | · | 2% | 5% | -59%
CCCOc1ccc(/C=N/NC(=O)C2CCCN2S(=O)(=O)c2ccc(Cl)cc2)cc1 (centres undefined) | 16µM* | -4 | ? | ? | 10% | -15%
CC(=O)C12OC(C)(C)OC1CC1C3CCC4=CC(=O)C=CC4(C)C3(F)C(O)CC12C (centres undefined) | -7% | -57* | -26% | 11% | · | -1%
COc1ccccc1/C=C/C(=O)OC(C)CN1CCCCC1 (centres undefined) | -1% | -4 | -20% | 2% | · | -14%
CCC1CCCCN1S(=O)(=O)c1ccc(C(=O)Nc2sc3c(c2C(N)=O)CCC3)cc1 (centres undefined) | ? | · | ? | -9% | 5% | -10%
CN(C(=O)CSc1nc2ccc(NC(=O)c3ccco3)cc2s1)c1ccccc1 | 18µM* | · | 23µM* | -7% | 1% | -29%
COc1cc(-c2cnc3c(NC(C)=O)cc(-c4ccc(N5CCN(C)CC5)cc4)cn23)cc(OC)c1OC | 4.6µM* | -87* | 4.6µM* | -7% | · | -78%
CCn1nc(C(=O)Nc2ccccc2N2CCCC2)c2ccccc2c1=O | ? | -62* | ? | -25% | 4% | -5%
C#C[C@]1(O)CC[C@H]2[C@@H]3CCc4cc(OC5CCCC5)ccc4[C@H]3CC[C@@]21C | 13µM* | 0 | 8.2µM* | 9% | 6% | -1%
N#CCCn1c(=O)cnc2cnc(Oc3ccccc3)nc21 | -6% | · | -1% | · | · | ·
Cc1ccc(NC(=O)C2(C)CCN2C(=O)CCC2CCCC2)cc1C (centres undefined) | ? | 0 | ? | 4% | · | -15%
SMILES | TDP1 cell CPT | IL-1B inflam inh | DT40 TDP1 no CPT | TGFb SMAD3 inh | TDP1 inh | HepG2 tox
CCn1c2ccccc2c2nnc(SCc3ccccc3)nc21 | ? | 24 | ? | -19% | -5% | -24%
CCc1nc(OCCN(CC)CC)c2oc3ccccc3c2n1 | -11% | -25 | -10% | 0% | 1% | -25%
Cc1ccc(Nc2cc(C)c(C#N)c3nc4ccccc4n23)cc1Cl | ? | · | ? | 0% | · | -7%
Cc1oc2c(CN3CCCC(C)C3)c(O)ccc2c(=O)c1-c1ccccc1 (centres undefined) | -4% | 5 | 20% | 4% | · | -6%
Cc1ccc(NC(=O)CSc2nc(-c3ccco3)cc(C(F)(F)F)n2)cc1C | 2.3µM* | 24 | 3.7µM* | -19% | 4% | -33%
Cc1cc(C)cc(Nc2ncnc3c2nc2n3CCCC2)c1 | 9.2µM* | · | 9.2µM* | -23% | -5% | -11%
COc1ccc(OC)c(CCNC(=O)c2ccc3[nH]c(C)c(C)c3c2)c1 | ? | · | 21µM* | 0% | 13% | -25%
CCCSC1=N/C(=C\C=C\c2ccco2)C(=O)S1 | 26µM* | -7 | 18µM* | -17% | · | -14%
CCOc1ccc(NC(=O)CN(C)C(=O)CCN2C(=O)C3CC=CCC3C2=O)cc1OCC (centres undefined) | -20% | -15 | 8% | -2% | 1% | 7%
Cn1cncc1C#Cc1c(-c2ccc(S(C)(=O)=O)cc2)sc2ccccc12 | 13µM* | 8 | 12µM* | 31% | 0% | 1%
Cc1ccc(C(=O)CSc2nc3ccccc3o2)cc1 | 2% | -54* | -5% | -16% | · | -3%
O=c1c2ccccc2ncn1-c1ccc(Cl)cc1Cl | ? | -23 | -15% | -11% | · | 9%
Cn1c(=O)c2nc(-c3ccccc3)oc2c2ccccc21 | -24% | 2 | 16µM* | 0% | -2% | -28%
Cc1cc(NC(=O)Cn2c(=O)oc3ccccc32)no1 | 7% | -2 | 6% | -6% | 0% | 13%
COc1cc(NC(=O)c2ccc(C)cc2C)ccc1NC(=O)c1cccs1 | -7% | -63* | -17% | 0% | 3%[0.0935 µM] | -10%
CCOC(=O)c1cc2c(=O)c3cc(C)ccc3oc2nc1C | ? | -2 | 15µM* | 0% | · | -1%

Screening data: PubChem, National Center for Advancing Translational Sciences (NCATS)
